TDP1 cell noCPT: qHTS for Inhibitors of human tyrosyl-DNA phosphodiesterase 1 (TDP1): qHTS in cells in absence of CPT; DT40 Tdp1-/- hTDP1 cells, no CPT, ATP luminescence, 48 h; Potency, µM (doses to about 46.2 µM), inactives show top-dose activity change, negative = growth inhibition, usual class: inhibitors; 420,000 compounds, 15% hits; AID 686978, 2013; also: potency is read from the fitted curve at half-maximal effect; % is scaled to controls: 0 for no effect and ±100 for the full control effect; nearly all actives have a fitted effect of over 55% in size
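Chicken DT40 Tdp1-/- cells stably complemented with human TDP1 were seeded at 400 cells/well with DMSO in place of 20 nM camptothecin. After compound pinning, cells grew at least 48 hr at 37 °C; viability read by CellTiter-Glo luminescence.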
DT40 TDP1 CPT: DT40-hTDP1 cell growth loss with CPT; chicken DT40 Tdp1-/-;hTDP1 cells + 20 nM CPT, ATP luminescence, 48 h; Potency, µM (highest dose often 46.2 µM), for inactives: top-dose activity change, negative = growth inhibition, usual class: inhibitors; 420,000 compounds, 12% hits; AID 686979; also: potency is read from the fitted curve at half-maximal effect; % is scaled to controls: 0 for no effect and ±100 for the full control effect; nearly all actives have a fitted effect of over 55% in size
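Chicken DT40 Tdp1-/- cells stably complemented with human TDP1 were seeded at 400 cells/well in medium containing 20 nM camptothecin, exposed to pin-transferred compounds, and grown at 37 °C for at least 48 hr. Viability was read as ATP luminescence.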
D3 ag: agonists of human D3 dopamine receptor; P35462; D3R DiscoveRx beta-arrestin cells, luminescence, 90 min; max activation, %; 410,000 compounds, 0.58% hits; AID 652048; in the data active = max activation above about 30%; also: 0% is about no effect
Target sequence (P35462 whole entry, looked up): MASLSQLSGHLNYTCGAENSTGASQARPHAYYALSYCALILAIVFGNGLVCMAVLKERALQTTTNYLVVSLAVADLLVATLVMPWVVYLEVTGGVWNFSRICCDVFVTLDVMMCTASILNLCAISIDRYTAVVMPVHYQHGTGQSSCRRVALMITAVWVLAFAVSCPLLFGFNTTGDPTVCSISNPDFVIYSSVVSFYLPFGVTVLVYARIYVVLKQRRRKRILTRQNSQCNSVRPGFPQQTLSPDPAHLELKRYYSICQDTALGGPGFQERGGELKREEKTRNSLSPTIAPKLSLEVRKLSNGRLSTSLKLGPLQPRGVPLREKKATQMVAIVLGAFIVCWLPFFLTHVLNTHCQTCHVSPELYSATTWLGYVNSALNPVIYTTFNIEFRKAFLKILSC
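Cells at 1500/well, incubated overnight, then treated with pinned compounds (dopamine as control) for 90 min at 37 degrees C. DiscoveRx reagent added for 30 - 60 minutes at room temperature; luminescence read.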
ClpP mod: qHTS Assay for Activators of ClpP; AID 651965, 2013; Potency, µM (series often up to 57.5 µM), inactives show top-dose activity change, negative = active; ATP-dependent Clp protease proteolytic subunit (Bacillus subtilis (strain 168)), P80244; purified B. subtilis ClpP, FRET peptide cleavage, 20 min; 340,000 compounds, 1.9% hits; active = well fitted falling curve with a large enough effect; inconclusive = small, poorly fitted or top-dose-only effect; inactive = no such curve, though single readings can be large or run the other way; also: potency is read from the fitted curve at half-maximal effect; the source files actives as falling curves though it sought activators and does not explain the sign; nearly all actives have a fitted effect of over 65% in size
Target sequence (P80244 whole entry, looked up): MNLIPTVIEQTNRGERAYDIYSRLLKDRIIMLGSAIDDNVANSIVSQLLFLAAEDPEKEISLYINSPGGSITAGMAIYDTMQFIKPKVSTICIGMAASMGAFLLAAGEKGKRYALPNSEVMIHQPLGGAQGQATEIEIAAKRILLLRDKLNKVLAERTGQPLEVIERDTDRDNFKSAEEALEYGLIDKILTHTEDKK
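FRET quenching reversal measured ClpP activation: 10 microg/mL B. subtilis ClpP at pH 8 with the FRET-FV decapeptide, read at 430 nm after 320 nm excitation. The 20-min minus 0-min signal was scaled between DMSO/no-enzyme wells and ADEP (5.8 microM final).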
D3 antag: D3 dopamine receptor (human) antagonism; P35462; D3R cells, DiscoveRx beta-arrestin luminescence, antagonist mode; stronger effect = lower value; max response, negative = inhibition, %; 360,000 compounds, 2.5% hits; in the data active = max response below about -50%; inconclusive = no clear call, values can overlap the other calls; also: % is scaled to controls: 0 for no effect and ±100 for the full control effect
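Cells plated overnight at 1500 cells/well, then exposed to library compounds with dopamine controls for 90 minutes at 37 degrees C. DiscoveRx reagent added for 30–60 minutes at room temperature; luminescence read, quantitative HTS format.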
IL-1B inflam inh: inflammasome signaling inhibition, IL-1 beta readout. AID 743279. 360,000 compounds, 4.7% hits. THP-1 LPS/ATP IL-1B secretion, AlphaLISA, 16 h; stronger effect = lower value. activity change, % at 57.5 µM; in the data active = activity change below about -50%; inconclusive = mostly about -30% to -49%; also: % is scaled to controls: 0 for no effect and ±100 for the full control effect
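Secreted IL-1B measured by AlphaLISA bead assay after 16 h compound exposure of THP-1 cells; compounds (final up to 57.5 uM) added 1 h before LPS (250 ng/mL) and ATP (1.25 mM) stimulation; lower signal means less secretion.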
An asterisk follows results filed as active; [ ] = remark or other dose. Sampled rows, rich in hits. Any-hit rate of the full collection: about 21%. Unless noted, calls follow the shape of the dose curve; as a rule, active = well fitted inhibition curve with a large enough effect; inconclusive = small, poorly fitted or top-dose-only effect; inactive = flat fitted curve, though single readings scatter.

Screening COc1ccc2c(CC(=O)N3CCN(S(=O)(=O)c4ccc(F)cc4)CC3)coc2c1 returned TDP1 cell noCPT -7%, DT40 TDP1 CPT -19%, D3 ag 3, ClpP mod -2%, D3 antag -2 and IL-1B inflam inh 0.
For Cc1ccc2nc(N3CCN(C(=O)c4ccccc4F)CC3)c(C#N)cc2c1 the results were TDP1 cell noCPT inconclusive, DT40 TDP1 CPT inconclusive, D3 ag 11, D3 antag 0 and IL-1B inflam inh -4.
`CSc1ccc(C(=O)C2CCCN(C(=O)c3nonc3C)C2)cc1` (stereo not drawn) gave TDP1 cell noCPT -86%, DT40 TDP1 CPT inconclusive, D3 ag -14, ClpP mod -2%, D3 antag 0 and IL-1B inflam inh -9.
Screening Cc1cc2oc(=O)sc2cc1NS(=O)(=O)c1cccc2cccnc12 returned TDP1 cell noCPT -27%, DT40 TDP1 CPT inconclusive, D3 ag 17, D3 antag 5 and IL-1B inflam inh -69*.
For COc1ccc(C2C(C#N)=C(C)NC3=C2C(=O)c2ccccc23)cc1 (stereo not drawn) the results were TDP1 cell noCPT 26µM*, DT40 TDP1 CPT inconclusive, D3 ag -13, ClpP mod -1%, D3 antag -22 and IL-1B inflam inh -17.
Screening Cc1ccc(NC(=S)N(CCCN2CCN(C)CC2)Cc2cccs2)cc1C returned TDP1 cell noCPT -28%, DT40 TDP1 CPT -10%, D3 ag -34, ClpP mod 1%, D3 antag -23 and IL-1B inflam inh -61*.
Screening COc1ccc(-c2coc3c(C(=O)NCCN4CCOCC4)cccc23)c(C)c1 returned TDP1 cell noCPT inconclusive, DT40 TDP1 CPT inconclusive, D3 ag -5, ClpP mod -1%, D3 antag -2 and IL-1B inflam inh -20.
For O=C(CN1C(=O)c2ccc(Br)cc2C1=O)NCC1CCCO1 (stereo not drawn) the results were TDP1 cell noCPT -3%, DT40 TDP1 CPT 2%, D3 ag 0, ClpP mod -6%, D3 antag 3 and IL-1B inflam inh -1.
`CCOC(=O)c1cnc(SC2CCc3ccccc3C2=O)nc1N` (stereo not drawn) gave TDP1 cell noCPT -20%, DT40 TDP1 CPT inconclusive, D3 ag -6, ClpP mod -8%, D3 antag 15 and IL-1B inflam inh 21.
Cc1cc(C(=O)OCC(=O)NCc2ccco2)c(C)n1-c1ccc(F)cc1 was read as TDP1 cell noCPT 0.82µM*, DT40 TDP1 CPT 0.65µM*, D3 ag -14, ClpP mod -1%, D3 antag 16 and IL-1B inflam inh 21.
Screening CC(=O)c1ccccc1OCCCN1CCCCC1 returned TDP1 cell noCPT -19%, DT40 TDP1 CPT -3%, D3 ag -11, ClpP mod -7%, D3 antag -24 and IL-1B inflam inh -8.
For O=C(c1ccc(S(=O)(=O)NCc2ccco2)cc1)N1CCN(Cc2ccccc2)CC1 the results were TDP1 cell noCPT inconclusive, DT40 TDP1 CPT -25%, D3 ag -7, D3 antag -10 and IL-1B inflam inh -8.
For COC(=O)[C@@H]1C[C@@H](NC(=O)c2cnsn2)CN1Cc1ccc(Cl)cc1 the results were TDP1 cell noCPT -15% and DT40 TDP1 CPT -13%[9.04 µM].
Screening Cc1ccc2cc(CN(Cc3ccco3)C(=O)c3cccs3)c(=O)[nH]c2c1 returned TDP1 cell noCPT 3.7µM*, DT40 TDP1 CPT 2.9µM*, D3 ag 0, ClpP mod inconclusive, D3 antag 16 and IL-1B inflam inh 30.
For Nc1ccc(N2CCN(c3ccc(Cl)c(Cl)c3)CC2)cc1 the results were TDP1 cell noCPT 9.2µM*, DT40 TDP1 CPT 12µM*, D3 ag 4, ClpP mod 2%, D3 antag 10 and IL-1B inflam inh -6.
Screening CCC1CCc2sc(C(=O)NCC(c3ccc(OC)cc3)N3CCOCC3)cc2C1 (stereo not drawn) returned TDP1 cell noCPT 13µM*, DT40 TDP1 CPT 23µM*, D3 ag -5, ClpP mod -1%, D3 antag -91* and IL-1B inflam inh -17.
CCOC(=O)c1ccc(-c2c(C)cc3oc(=O)cc(-c4ccccc4)c3c2C)cc1 was read as TDP1 cell noCPT inconclusive, DT40 TDP1 CPT inconclusive, D3 ag -10, ClpP mod -6%, D3 antag 0 and IL-1B inflam inh 16.
Screening CC(C)(C)CC(C)(C)N=C1Nc2ccc(Cl)cc2N[C@]12C[C@H]1CCCC(=O)N3CC[C@@H](C2)[C@@H]13 returned TDP1 cell noCPT inconclusive, DT40 TDP1 CPT inconclusive and ClpP mod -2%.
COc1ccc(CCNC(=O)c2cc3c(=O)n(C)c4ccccc4c3n2C)cc1OC was read as TDP1 cell noCPT 16µM*, DT40 TDP1 CPT inconclusive, D3 ag 11, D3 antag 33 and IL-1B inflam inh -3.
For CC(C)(C)c1csc(NC(=O)c2ccncc2)n1 the results were TDP1 cell noCPT 21µM*, DT40 TDP1 CPT inconclusive, D3 ag 10, D3 antag 2 and IL-1B inflam inh 19.
Screening Cc1cccc(CS(=O)(=O)Cc2ccc(C(=O)NCc3ccc(Cl)cc3)o2)c1 returned TDP1 cell noCPT 23µM*, DT40 TDP1 CPT 16µM*, D3 ag -4 and ClpP mod -4%.
Screening COc1ccccc1/C=C1\SC(=S)N(CCC(=O)NCCCN2CCOCC2)C1=O returned TDP1 cell noCPT inconclusive, DT40 TDP1 CPT -4%, D3 ag -9, D3 antag 17 and IL-1B inflam inh -20.
S=C(NCCCN1CCN(CCCNC(=S)NC2CCCCC2)CC1)NC1CCCCC1 was read as TDP1 cell noCPT 15µM*, DT40 TDP1 CPT 15µM*, D3 ag -31, D3 antag -23 and IL-1B inflam inh -15.
`Cc1cccc(C)c1Nc1nc2ccccc2nc1NS(=O)(=O)c1ccccc1` gave TDP1 cell noCPT -15%, DT40 TDP1 CPT inconclusive, D3 ag -10 and ClpP mod -18%.

Screens (PubChem BioAssay)
